Assay [1] is described as follows: small molecules captured by biotinylated probe aFSTL3 – biochemical, small-molecule microarray, fluorescence 635/667, stem cell growth factor project, primary screen (AID 1064).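 Also: measures binding of the biotinylated anti-FSTL3 antibody to printed compounds.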 The conditions noted are these: higher = more signal.
Assay [2] is described as follows: binders from COS7 lysate, DM2A8 probe, primary screen, torsin A project, cell lysate, small-molecule microarray, fluorescence 635/667 (AID 1065). The conditions noted are these: higher = more signal, COS7 lysate expressing mutant human TOR1A.
A short description of assay [3]: small molecules captured by biotinylated probe aFGF2 – biochemical, small-molecule microarray, fluorescence 635/667, stem cell growth factor project, primary screen (AID 1067).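 Also: measures binding of biotinylated aFGF2 protein to printed compounds on slides; z-score merges feature fluorescence and signal-to-noise across triplicate slides.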 The conditions noted are these: higher = more signal.
Assay [4] can be described thus: small molecules captured by biotinylated probe aFGF10 – biochemical, small-molecule microarray, fluorescence 635/667, stem cell growth factor project, primary screen (AID 1071).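 Also: score merges 667 nm spot intensity and signal to noise from triplicate slides.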 The settings on record: higher = more signal.
Assay [5] has as its target Neurogenic locus notch homolog protein 2 (Homo sapiens) (UniProt Q04721). The experiment in a line: small molecules binding Notch2 protein – biochemical, small-molecule microarray, 635 nm fluorescence, stem cell growth factors, primary screen (AID 1073). The conditions noted are these: higher = more signal.
Assay [6] deals with Pro-neuregulin-1, membrane-bound isoform (Homo sapiens) (UniProt Q02297). The experiment in a line: small molecules binding neuregulin-1 protein – biochemical, small-molecule microarray, fluorescence 635/667, psychiatric disease protein project, primary screen (AID 1075).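 Also: score combines 667 nm spot fluorescence with signal to noise.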 The settings on record: NRG1 binding, 635 nm fluorescence, higher = more signal.
In assay [7] the test system is Neuregulin-1 EGF-like domain. The experiment in a line: small molecules binding NRG1 EGF domain – biochemical, small-molecule microarray, 635 nm fluorescence, primary screen (AID 1081).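 Also: binding of the protein to compounds printed on small-molecule microarray slides.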 The conditions noted are these: higher = more signal.
Assay [8] is described as follows: FRG1 expression reporter modulators in myotubes – cell-based, C2C12 myotubes, firefly/Renilla luciferase, luminescence, FRG1 inhibition for FSHD, primary screen (AID 1084). The settings on record: FRG1 promoter luciferase, higher = more signal, called active from +8 up or from −8 down.
Assay [9] is described as follows: small molecules captured by biotinylated probe aFST – biochemical, small-molecule microarray, fluorescence 635/667, stem cell growth factor project, primary screen (AID 1086).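 Also: score merges 667 nm fluorescence with signal-to-noise of each printed compound spot.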 The conditions noted are these: higher = more signal.
Assay [10] in a line: binders of probe aHhip on microarray, primary screen, stem cell growth factor project, biochemical, small-molecule microarray, fluorescence 635/667 (AID 1087).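 Also: score merges spot fluorescence at 667nm with spot signal to noise ratio.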 The settings on record: higher = more signal.
The test system of assay [11] is PRMT1 (protein arginine N-methyltransferase 1). The experiment in a line: small molecules binding arginine methyltransferase PRMT1 – biochemical, small-molecule microarray, 635 nm fluorescence, primary screen (AID 1088).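 Also: binding of Prmt1 protein to compounds spotted on small-molecule microarray slides.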 The conditions noted are these: higher = more signal.
Assay [12] is described as follows: growth effects on S. cerevisiae YJM789 – YJM789 clinical isolate, OD600, 24 h, basal, primary screen (AID 1089).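 Also: growth of clinical yeast isolate S. cerevisiae YJM 789 seeded 1000 cells per well; test concentration not given here.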 The conditions noted are these: higher = more signal, called active from +8 up or from −8 down.
Assay [13] is described as follows: S. pombe growth modifiers, basal conditions – strain 972, OD600, 24 h, no modulator, primary screen (AID 1090).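 Also: basal condition with compound alone and no growth modifier present; test concentration not given here.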 The settings on record: S. pombe 972 growth, higher = more signal, called active from +8 up or from −8 down.
Assay [14] is described as follows: budding yeast growth modifiers under rapamycin – strain BY4716, OD600, 96 h, primary screen (AID 1091). Also: test concentration not given here. The settings on record: S. cerevisiae BY4716 + rapamycin, higher = more signal, called active from +8 up or from −8 down.
Assay [15] addresses Torsin-1A-interacting protein 2 (Homo sapiens) (UniProt Q8NFQ8). Put plainly: small molecules binding lysate-expressed LULL1 – cell lysate, human LULL1 lysate, 635/667 nm fluorescence, primary screen (AID 1092).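 Also: score merges per-feature 667 nm fluorescence with signal-to-noise.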 The conditions noted are these: small-molecule microarray, hLULL1 lysate binding, 635 nm fluorescence; higher = more signal.
A short description of assay [16]: optical density change of DRC41 E. coli – strain DRC41, OD650, 24 h, E. coli filamentation project, primary screen (AID 1093).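 Also: MC1000 strain lacking acrAB efflux and sulA so SOS filamentation is blocked; test concentration not given here.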 The settings on record: E. coli DRC41 growth, higher = more signal, called active from +8 up or from −8 down.
Assay [17] in a line: probe aLefty2 binding to arrayed compounds – biochemical, biotinylated probe, 635/667 nm fluorescence, primary screen (AID 1094).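 Also: score merges spot fluorescence near 667 nm with spot signal-to-noise ratio.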 The conditions noted are these: small-molecule microarray, higher = more signal.
Assay [18] concerns Noggin (protein binding on small-molecule microarray). Put plainly: small molecules binding Noggin protein – biochemical, 635/667 nm fluorescence, primary screen (AID 1095).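 Also: score merges 667 nm feature fluorescence with signal to noise over triplicate slides.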 The settings on record: 635 nm fluorescence, higher = more signal.
The target of assay [19] is Neurogenic locus notch homolog protein 3 (Homo sapiens) (UniProt Q9UM47). Put plainly: small molecules binding NOTCH3 protein – biochemical, 635/667 nm fluorescence, primary screen (AID 1096). The conditions noted are these: small-molecule microarray, 635 nm fluorescence, higher = more signal.
Assay [20] in a line: probe aEGFR binding to arrayed compounds – biochemical, biotinylated probe, 635/667 nm fluorescence, primary screen (AID 1097).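 Also: probe is a biotinylated anti-EGFR antibody binding compounds printed on slides; score combines fluorescence near 667 nm and signal to noise of each spot.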 The settings on record: small-molecule microarray, higher = more signal.

SMILES strings stand for the structures. The source made the active and inactive calls.

Neurogenic locus notch homolog protein 3 (Homo sapiens), sequence (Q9UM47 whole entry, looked up): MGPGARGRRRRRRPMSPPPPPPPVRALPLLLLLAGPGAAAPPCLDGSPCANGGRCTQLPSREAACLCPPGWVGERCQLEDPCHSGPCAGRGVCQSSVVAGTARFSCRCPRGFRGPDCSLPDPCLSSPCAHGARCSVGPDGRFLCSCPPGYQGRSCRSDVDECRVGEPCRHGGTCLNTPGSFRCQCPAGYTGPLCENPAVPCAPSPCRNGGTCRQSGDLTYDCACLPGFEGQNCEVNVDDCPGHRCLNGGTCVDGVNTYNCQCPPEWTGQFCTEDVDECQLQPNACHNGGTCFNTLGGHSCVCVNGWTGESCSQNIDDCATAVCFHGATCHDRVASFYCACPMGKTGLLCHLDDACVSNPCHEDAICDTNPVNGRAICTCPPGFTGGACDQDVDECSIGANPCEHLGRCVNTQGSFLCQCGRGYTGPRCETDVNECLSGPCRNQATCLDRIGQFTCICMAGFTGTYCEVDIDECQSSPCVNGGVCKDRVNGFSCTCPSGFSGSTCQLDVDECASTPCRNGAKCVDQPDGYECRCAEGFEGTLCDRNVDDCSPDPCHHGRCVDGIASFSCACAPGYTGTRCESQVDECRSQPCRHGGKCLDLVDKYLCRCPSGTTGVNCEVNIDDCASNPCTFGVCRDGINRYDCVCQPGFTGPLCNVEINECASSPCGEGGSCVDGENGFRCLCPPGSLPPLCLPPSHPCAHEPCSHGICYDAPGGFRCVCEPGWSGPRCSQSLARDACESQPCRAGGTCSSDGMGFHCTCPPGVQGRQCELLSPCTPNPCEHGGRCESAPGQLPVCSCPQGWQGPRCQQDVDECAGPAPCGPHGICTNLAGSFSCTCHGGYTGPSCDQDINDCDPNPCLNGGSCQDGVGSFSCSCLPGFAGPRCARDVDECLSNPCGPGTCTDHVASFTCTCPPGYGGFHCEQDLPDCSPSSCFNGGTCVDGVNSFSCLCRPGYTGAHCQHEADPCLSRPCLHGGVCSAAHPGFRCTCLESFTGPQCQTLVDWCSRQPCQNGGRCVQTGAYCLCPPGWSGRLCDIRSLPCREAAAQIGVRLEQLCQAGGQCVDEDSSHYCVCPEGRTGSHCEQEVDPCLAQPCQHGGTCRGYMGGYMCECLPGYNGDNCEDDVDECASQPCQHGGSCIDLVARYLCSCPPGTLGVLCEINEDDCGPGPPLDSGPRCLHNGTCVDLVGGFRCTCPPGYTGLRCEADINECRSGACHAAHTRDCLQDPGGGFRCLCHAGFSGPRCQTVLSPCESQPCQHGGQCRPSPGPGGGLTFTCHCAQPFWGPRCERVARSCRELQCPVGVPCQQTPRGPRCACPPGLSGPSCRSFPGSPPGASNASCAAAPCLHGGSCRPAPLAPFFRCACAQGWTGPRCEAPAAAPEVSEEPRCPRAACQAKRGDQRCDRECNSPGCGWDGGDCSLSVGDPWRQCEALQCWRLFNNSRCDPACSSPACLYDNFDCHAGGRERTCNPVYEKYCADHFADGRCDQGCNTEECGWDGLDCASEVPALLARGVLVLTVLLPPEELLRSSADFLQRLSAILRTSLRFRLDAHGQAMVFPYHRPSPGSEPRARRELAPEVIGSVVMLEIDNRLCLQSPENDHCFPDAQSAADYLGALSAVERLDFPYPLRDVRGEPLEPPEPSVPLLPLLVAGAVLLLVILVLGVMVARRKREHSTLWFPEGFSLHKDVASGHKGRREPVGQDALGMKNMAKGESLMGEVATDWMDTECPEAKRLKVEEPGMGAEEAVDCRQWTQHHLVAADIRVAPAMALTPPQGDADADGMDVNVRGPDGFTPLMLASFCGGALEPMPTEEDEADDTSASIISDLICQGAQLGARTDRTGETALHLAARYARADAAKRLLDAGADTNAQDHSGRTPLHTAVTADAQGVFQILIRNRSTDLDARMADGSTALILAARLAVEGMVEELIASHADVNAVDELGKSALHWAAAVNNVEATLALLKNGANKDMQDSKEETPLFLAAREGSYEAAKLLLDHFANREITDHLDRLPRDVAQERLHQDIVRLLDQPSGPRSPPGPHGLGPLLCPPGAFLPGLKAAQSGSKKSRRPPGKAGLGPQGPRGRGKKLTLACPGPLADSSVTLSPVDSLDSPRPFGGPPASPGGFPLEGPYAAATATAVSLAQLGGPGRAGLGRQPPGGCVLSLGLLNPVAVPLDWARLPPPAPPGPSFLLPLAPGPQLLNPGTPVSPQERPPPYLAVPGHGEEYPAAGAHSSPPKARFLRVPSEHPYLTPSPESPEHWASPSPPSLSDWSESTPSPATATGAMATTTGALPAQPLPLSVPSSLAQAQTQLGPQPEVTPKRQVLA
Neurogenic locus notch homolog protein 2 (Homo sapiens), sequence (Q04721 whole entry, looked up, canonical isoform): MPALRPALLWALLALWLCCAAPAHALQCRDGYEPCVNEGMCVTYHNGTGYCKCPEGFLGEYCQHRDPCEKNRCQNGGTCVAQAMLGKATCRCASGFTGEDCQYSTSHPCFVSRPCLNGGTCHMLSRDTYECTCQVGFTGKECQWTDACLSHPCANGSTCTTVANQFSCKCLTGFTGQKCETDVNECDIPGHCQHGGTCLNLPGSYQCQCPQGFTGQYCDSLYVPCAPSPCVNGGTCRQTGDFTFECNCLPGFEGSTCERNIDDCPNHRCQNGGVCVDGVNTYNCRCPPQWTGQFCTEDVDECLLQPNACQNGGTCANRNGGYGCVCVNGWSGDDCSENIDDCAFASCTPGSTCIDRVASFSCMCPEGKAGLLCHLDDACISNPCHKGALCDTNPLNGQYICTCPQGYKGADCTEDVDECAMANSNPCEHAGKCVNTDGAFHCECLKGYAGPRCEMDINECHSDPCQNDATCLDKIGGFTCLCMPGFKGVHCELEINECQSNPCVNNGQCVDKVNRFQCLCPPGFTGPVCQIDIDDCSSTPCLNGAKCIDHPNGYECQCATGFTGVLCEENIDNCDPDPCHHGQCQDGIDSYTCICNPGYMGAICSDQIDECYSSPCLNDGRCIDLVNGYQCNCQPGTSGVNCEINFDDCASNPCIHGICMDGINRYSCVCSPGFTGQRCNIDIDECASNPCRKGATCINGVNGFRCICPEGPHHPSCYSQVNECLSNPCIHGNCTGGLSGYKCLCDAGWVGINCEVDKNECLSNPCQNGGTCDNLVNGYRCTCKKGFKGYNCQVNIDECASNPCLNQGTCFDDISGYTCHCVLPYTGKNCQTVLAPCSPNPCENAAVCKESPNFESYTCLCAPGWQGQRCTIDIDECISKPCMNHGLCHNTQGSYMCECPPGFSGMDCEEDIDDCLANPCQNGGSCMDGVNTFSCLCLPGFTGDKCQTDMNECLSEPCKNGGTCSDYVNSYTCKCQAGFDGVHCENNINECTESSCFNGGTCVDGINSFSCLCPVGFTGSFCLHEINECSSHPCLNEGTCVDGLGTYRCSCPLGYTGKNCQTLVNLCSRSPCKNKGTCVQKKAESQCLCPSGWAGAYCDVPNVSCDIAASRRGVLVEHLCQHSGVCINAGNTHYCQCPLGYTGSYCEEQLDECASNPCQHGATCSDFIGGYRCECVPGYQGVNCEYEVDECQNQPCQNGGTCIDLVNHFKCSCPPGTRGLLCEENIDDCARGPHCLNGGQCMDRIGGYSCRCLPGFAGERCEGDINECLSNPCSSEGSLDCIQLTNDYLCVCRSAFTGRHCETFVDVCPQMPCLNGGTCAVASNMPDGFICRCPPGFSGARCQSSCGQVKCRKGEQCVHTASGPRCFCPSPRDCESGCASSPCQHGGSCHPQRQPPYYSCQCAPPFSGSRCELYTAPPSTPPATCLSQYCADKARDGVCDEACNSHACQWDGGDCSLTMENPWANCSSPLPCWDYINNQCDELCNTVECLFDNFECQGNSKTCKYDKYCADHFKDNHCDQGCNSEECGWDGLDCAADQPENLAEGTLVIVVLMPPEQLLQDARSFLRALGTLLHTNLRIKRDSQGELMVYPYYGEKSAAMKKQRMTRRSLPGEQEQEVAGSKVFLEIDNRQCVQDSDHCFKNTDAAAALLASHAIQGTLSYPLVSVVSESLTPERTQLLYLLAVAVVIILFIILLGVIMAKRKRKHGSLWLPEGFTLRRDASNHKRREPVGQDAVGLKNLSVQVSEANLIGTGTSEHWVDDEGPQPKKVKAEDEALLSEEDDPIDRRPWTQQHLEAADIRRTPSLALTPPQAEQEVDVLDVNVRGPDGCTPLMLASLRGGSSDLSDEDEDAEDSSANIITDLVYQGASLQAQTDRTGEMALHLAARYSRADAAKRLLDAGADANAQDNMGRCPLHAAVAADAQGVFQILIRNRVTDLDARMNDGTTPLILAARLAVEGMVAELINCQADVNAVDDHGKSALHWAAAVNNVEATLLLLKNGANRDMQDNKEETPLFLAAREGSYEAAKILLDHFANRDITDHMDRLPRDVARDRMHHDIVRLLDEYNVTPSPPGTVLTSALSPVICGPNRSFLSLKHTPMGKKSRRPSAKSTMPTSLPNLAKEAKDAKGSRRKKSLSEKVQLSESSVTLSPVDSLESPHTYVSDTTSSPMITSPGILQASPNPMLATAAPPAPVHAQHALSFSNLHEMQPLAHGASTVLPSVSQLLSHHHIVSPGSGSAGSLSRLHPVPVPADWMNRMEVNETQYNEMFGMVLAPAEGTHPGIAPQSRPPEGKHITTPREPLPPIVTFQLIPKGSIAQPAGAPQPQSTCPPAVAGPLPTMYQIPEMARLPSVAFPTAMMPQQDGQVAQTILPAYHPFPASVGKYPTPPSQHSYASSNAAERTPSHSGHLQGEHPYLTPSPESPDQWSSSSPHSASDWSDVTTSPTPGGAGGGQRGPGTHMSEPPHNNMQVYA

As to `CCCC[C@H]1OB(O)C[C@H]2C1=C(COc1ccccc1)C[C@H]1C(=O)C=CC(=O)[C@H]12`, the composite z-score is -0.315 in assay [1]; 0.351 in assay [2]; -0.0503 in assay [3]; 0.603 in assay [4]; 0.489 in assay [5]; 0.169 in assay [6]. The composite z-score in assay [7] was 0.19; in assay [9], 0.23; in assay [10], 0.316; in [11], 1.07; in assay [15] it was 0.258; in assay [17], -0.377. Further, the composite z-score in assay [18] was 0.592; in assay [19] it was 1.03; in [20], -0.0007. Also, the z-score in assay [8] is -1.1 (inactive); in [12], 0.426 (inactive); in [13], -3.31 (inactive); in assay [14], -0.241 (inactive); in [16], 1.78 (inactive).

Consider `CCCNC(=O)[C@@]1(Sc2ccc(C)cc2)CC(=O)N(Cc2ccccc2Cl)[C@@H]1c1ccc(CO)cc1I`, for which the composite z-score was 0.746 in assay [1]; -1.23 in assay [2]; -0.127 in assay [3]; -0.391 in assay [4]; -1.13 in [5]; 1.4 in assay [6]. Further, the composite z-score in assay [7] turned out to be 0.895; in assay [9], 0.0493; in assay [10], 0.106; in [11] it was 0.16; in [15], 2.08; in [17] it was 0.328. Further, the composite z-score was -1.24 in assay [18], -0.502 in assay [19] and -0.267 in assay [20]. For the same compound, the z-score in [8] is -1.6 (inactive); in assay [12], -1.17 (inactive); in assay [13], -3.81 (inactive); in assay [14], 1.82 (inactive); in [16], 0.545 (inactive).

Take `C=CC[C@]1(C(=O)NCC(O)CO)COC(c2ccc(OCCCO)cc2)=N1` (stereo not given in full): the composite z-score was 1.3 in assay [1]; 1.29 in [2]; 0.0163 in assay [3]; -0.0216 in [4]; -0.888 in assay [5]; 0.0498 in assay [6]. Moreover, the composite z-score was 0.99 in [7]; 0.0371 in [9]; -0.141 in assay [10]; -0.726 in assay [11]; 2.15 in assay [15]; 0.479 in assay [17]. Besides, the composite z-score was -0.415 in assay [18], -1.35 in assay [19] and 0.0444 in assay [20]. Besides, the z-score was 1.14 (inactive) in [8]; 0.26 (inactive) in assay [12]; 0.691 (inactive) in [13]; 0.959 (inactive) in assay [14]; -0.363 (inactive) in assay [16].

For `C=C(C)[C@@H]1CC=C(C(O)C2C=CC3C(=O)N(c4ccccc4)C(=O)C3N2Nc2ccc([N+](=O)[O-])cc2)CC1` (stereo not given in full), the composite z-score in assay [1] was -0.308; in assay [2], 0.356; in assay [3], -0.0784; in assay [4], 1.05; in assay [5] it was 1.61; in assay [6] it was 1.07. For the same compound, the composite z-score is 1.24 in assay [7]; 1.57 in assay [9]; 0.167 in [10]; 1.55 in [11]; 3.57 in [15]; -0.0357 in [17]. Further, the composite z-score in [18] was 0.939; in assay [19] it was 1.05; in [20] it was -0.0435. Moreover, the z-score in assay [8] was -0.0111 (inactive); in assay [12], -0.0158 (inactive); in [13], 0.348 (inactive); in [14] it was 3.6 (inactive); in assay [16], -1.96 (inactive).

For `COCCn1c(C(=O)N(C)C)cc2c1C[C@H]1CN(C(=O)c3ccccc3)[C@@](Cc3ccc(OC)cc3)(C(=O)OC)[C@@H]21`, the composite z-score in assay [1] is 0.609; in assay [2], -0.478; in assay [3] it was -0.19; in assay [4] it was 0.34; in [5], 1.64; in assay [6], 1.54. Moreover, the composite z-score in [7] is 1.27; in assay [9], 1.32; in assay [10], 0.0053; in [11], -0.325; in assay [15] it was 3.31; in assay [17] it was 0.43. The composite z-score was -0.465 in [18], 1.1 in assay [19] and 0.0634 in assay [20]. Also, the z-score is 1.54 (inactive) in assay [8]; 1.15 (inactive) in assay [12]; 1.82 (inactive) in [13]; 2.03 (inactive) in [14]; -0.332 (inactive) in assay [16].

(Values after PubChem BioAssay.)
